Rows were chosen to be rich in hits. Some 4% of all compounds tested hit in one or more screens of this group.
tim10-1 inh – tim10-1 yeast growth inhibition; S. cerevisiae tim10-1 ts strain growth, BacTiter-Glo, 24 h; inhibition, % at 20 µM; 2.2% of 330,000 active; AID 463190;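 active means inhibition of at least 40%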;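 further: mutant grown at 25 °C; 0% = DMSO wells with yeast and 100% = wells holding no yeast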
tim23-1 inh – inhibits growth of tim23-1 mutant yeast; S. cerevisiae tim23-1 growth, BacTiter-Glo luminescence, 24 h; inhibition, % at 20 µM; 1.3% of 330,000 active;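 active means growth inhibition of the mutant yeast at or above 50%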;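 further: temperature-sensitive mutant grown at 25 °C; plate controls were DMSO-treated mutant yeast for no effect and medium wells lacking yeast for full effect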
NALP3 yeast inh – blocks the NALP3 inflammasome reconstituted in yeast. Yeast reconstituted NLRP3/ASC/caspase-1, beta-gal luminescence, 24 h. inhibition, % at 10 µM. 0.39% of 330,000 active;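 active means inhibition of 50% or more; inactive means inhibition below 50%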;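 further: plate controls were induced DMSO wells for no effect and uninduced yeast grown without galactose for full effect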
NALP1 inh – NALP1 inhibition; S. cerevisiae NALP1/ASC/caspase-1 growth, X-gal OD620, 72 h; inhibition, % at 10 µM; 0.61% of 280,000 active; AID 2071; in the data active means inhibition mostly above about 24%, no sharp cut-off; inactive means mostly below about 32%
TIM10 inh – growth inhibitors of TIM10 yeast strain. inhibition, % at 10 µM. AID 463195. S. cerevisiae TIM10 strain growth, BacTiter-Glo luminescence, 24 h. 1.4% of 330,000 active;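 active means inhibition of 40% or more at the single tested concentration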;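 further: wild-type TIM10 isogenic control strain grown at permissive 25 °C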
tim23-1 confirm – confirmation of tim23-1 mutant yeast growth inhibitors | AID 463218 | inhibition, % at 20 µM | 83% of 4,400 active | S. cerevisiae tim23-1 growth, BacTiter-Glo luminescence, 24 h | shares compounds with tim23-1 inh;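 active means inhibition above about 39% in either of two replicate wells at 20 µM, limit read from the data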;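 further: temperature-sensitive tim23-1 mutant grown at 25 °C; 0% = DMSO wells with yeast and 100% = medium wells without yeast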
Starred values were filed as active, the others as inactive; . = no result shown.

SMILES | tim10-1 inh | tim23-1 inh | NALP3 yeast inh | NALP1 inh | TIM10 inh | tim23-1 confirm
COc1ccccc1C/C(N)=N/O | 9.8 | -1.1 | 0.7 | 9.1 | 13.2 | .
COc1cc(NC(=S)Nc2ccccn2)cc(OC)c1 | 15.0 | 51.1* | 18.4 | 10.1 | 26.5 | 17.8
CC(/C=N/NC(=O)c1cccs1)=C\c1ccco1 | 6.0 | 63.7* | 17.8 | -2.6 | 23.1 | 71.0*
Cc1ccc(C(=O)Nc2nc(-c3ccccn3)cs2)s1 | 10.4 | 61.7* | 39.8 | . | 1.0 | 55.2*
COc1ccc(CC(=O)Nc2ccc(/C(C)=N\NC(=O)c3ccc(Br)o3)cc2)cc1 | -2.5 | 6.8 | -1.1 | 10.7 | -1.7 | .
NC(=S)NN=C1c2ccccc2-c2ccccc21 | 35.9 | 57.2* | 26.1 | -6.7 | 39.8 | 46.0*
O=C(c1cccc(Cl)c1)N1CCN(Cc2ccc3c(c2)OCO3)CC1 | 8.0 | 7.5 | 8.9 | 11.6 | -4.4 | .
CC(C)(C)OC(=O)N1CCN(CCNC(=O)c2ccccc2)CC1 | 5.7 | 5.1 | 16.3 | 1.9 | 0.6 | .
Cc1[nH]n(-c2nc(-c3ccccc3)cc(=O)[nH]2)c(=O)c1CCO | 2.4 | 87.4* | 20.5 | -21.8 | 6.2 | 11.6
CCOC(=O)c1c(C)n(CC(O)CN(C)C)c2cc(Br)c(OC)cc12 (stereo not drawn) | 14.0 | 10.2 | 9.4 | -2.4 | -3.7 | .
S=C(NCCSCc1c(Cl)cccc1Cl)Nc1ccccc1 | 34.5 | 50.3* | 39.1 | 9.5 | 39.8 | 50.9*
CCOC(=O)CCNC(=O)c1ccc2nc(C3CCCCC3)oc2c1 | 18.8 | 11.8 | 12.9 | -25.7 | -2.9 | .
CC1=C(C#N)c2nc(N)c(C#N)c(C)c2/C1=C\c1ccc(OCC(=O)O)c(Cl)c1 | 37.2 | 53.9* | 9.7 | 17.2 | 17.5 | 49.3*
COc1cccc(NC(=O)Cn2nnc(C(=O)Nc3cc(Cl)ccc3OC)c2N)c1 | 11.7 | 2.0 | 6.6 | 33.9 | 6.9 | .
Cc1cccc2c1N(CCCOc1ccccc1)C(=O)C2=O | 22.6 | 58.5* | 4.7 | 1.1 | 26.3 | 55.8*
CC(=O)NC(c1ccc(Cl)cc1Cl)c1ccc2cccnc2c1O (stereo not drawn) | -1.0 | 57.8* | 25.6 | 13.0 | -36.5 | 57.0*
O=c1c(O)c(-c2ccccc2)oc2cc(O)cc(O)c12 | -7.1 | 58.4* | 40.9 | . | -7.0 | 60.8*
CC(C)(C)NC(=O)C12CC3CC(CC(Cl)(C3)C1)C2 | 13.8 | 15.4 | 15.6 | 37.3 | 12.3 | .
CC(C)(C)C(=O)Nc1ccc(/C=C/C(=O)c2ccco2)cc1 | 37.8 | 51.5* | 29.2 | 0.7 | 37.0 | 44.7*
COc1ccc(NC(=O)Nc2nc3c(s2)CCCC3)cc1 | 20.1 | 62.6* | 5.6 | 27.0 | 24.4 | 50.0*
COc1cccc(NC(=O)CN(C)C(=O)CCCc2c[nH]c3ccccc23)c1 | 10.9 | 19.3 | 23.2 | . | 7.8 | .
COc1cccc(NC(=O)NCCCSC2CCCCC2)c1 | 32.1 | 34.9 | 16.8 | 1.8 | 21.7 | .
CCCN(C(=O)c1cc(S(=O)(=O)N(C)c2ccc(OCC)cc2)ccc1C)C1CCS(=O)(=O)C1 (stereo not drawn) | 8.5 | 0.4 | 13.2 | . | 6.0 | .
COC(=O)C(C)Oc1ccc2cc(-c3ccccc3)c(=O)oc2c1 (stereo not drawn) | 9.1 | 11.7 | 30.6 | 20.0 | -26.6 | .
COc1ccc(/C=C2/C(=O)N(c3ccccc3)N=C2C)cc1Br | 32.3 | 55.6* | 15.7 | 1.6 | 21.0 | 44.6*
SMILES | tim10-1 inh | tim23-1 inh | NALP3 yeast inh | NALP1 inh | TIM10 inh | tim23-1 confirm
CC(=O)Nc1ccc(C2NC(=O)CCC2[N+](=O)[O-])cc1 (stereo not drawn) | 16.8 | 16.3 | 4.2 | 6.6 | 18.7 | .
Cc1c(C(=O)OCC(=O)N2CCC(C)CC2)oc2ccccc12 | 20.5 | 54.3* | 44.4 | . | 35.2 | 57.8*
O=C(Nc1ccc2oc(-c3ccccc3)nc2c1)c1cccnc1 | 13.2 | 56.2* | 37.9 | 7.6 | 29.5 | 71.0*
Cc1ccc(S(=O)(=O)NC23CC4CC(CC(C4)C2)C3)cc1 | 14.8 | 50.5* | 21.1 | . | 22.2 | 52.1*
CNC(=O)c1ccc(S(=O)(=O)c2ccc(Cl)cc2)c(NC(C)=O)c1 | -5.4 | 0.0 | 16.9 | 15.4 | -5.1 | .
Cn1c(C=O)c(C#CC(C)(C)O)c2ccccc21 | 29.4 | 61.4* | 10.9 | . | 38.4 | 59.9*
Cc1ccc(S(=O)(=O)N2CCCCC2)cc1NC(=O)COC(=O)Cc1cccc(C(F)(F)F)c1 | 2.2 | -11.4 | 14.8 | 24.2 | -0.1 | .
CN(C(=O)CSc1cc(C(=O)c2nccn2C)c2ccccc2n1)c1ccccc1 | 16.9 | 50.5* | 4.1 | . | 29.4 | 41.4*
COc1ccc(-c2csc(NC(=O)c3ccccc3Br)c2C(=O)O)cc1 | 15.8 | 64.5* | 42.4 | 11.3 | 17.8 | 72.7*
CC(=O)NC1C(OCc2cccc(Br)c2)OC(COC(C)=O)C(OC(C)=O)C1OC(C)=O (stereo not drawn) | -6.5 | 93.4* | 7.3 | 10.7 | 5.7 | 12.6
Oc1ccc2ccccc2c1C=Nc1ccccc1-c1nc2ccccc2[nH]1 | 39.3 | 51.8* | 5.5 | -7.3 | 14.9 | 46.5*
CCNC(=S)N1CCN(CCN=CC2=C(O)CC(c3cccs3)CC2=O)CC1 (stereo not drawn) | -5.1 | -1.5 | 17.7 | -3.2 | 2.1 | .
COc1ccc(OC)c2c1sc(=NC(=O)C(C)(C)C)n2C | 30.5 | 19.4 | -2.4 | 0.1 | 14.8 | .
COc1ccc(C(=O)N/C(=C/c2cccnc2)C(=O)N2CCN(C)CC2)cc1OC | 2.6 | 5.8 | 3.5 | 22.0 | 11.5 | .
Cc1ccnc(NC(=O)c2ccc3c(c2)C(=O)N(CC(C)C)C3=O)c1 | 18.6 | 63.3* | 14.9 | -1.6 | 32.5 | 56.7*
CCc1noc(C)c1C(=O)Nc1ncc(C)s1 | 4.4 | -7.6 | 13.7 | -31.2 | -21.1 | .
COc1ccccc1NC(=S)N/N=C1\CC(C)(C)Oc2ccc(O)cc21 | 8.8 | 5.8 | 37.0 | -3.3 | 19.3 | .
C/C(N)=C(/C#N)C(=O)CSc1nc2scc(-c3ccccc3)c2c(=O)n1C | 13.8 | 1.6 | 12.3 | 11.2 | 23.9 | .
Cc1ccc(NC(=O)COC(=O)C(NS(=O)(=O)c2ccc(Cl)cc2)C(C)O)cc1C (stereo not drawn) | 3.8 | -0.3 | -0.2 | 20.5 | -17.2 | .
CCCCCc1ccc(OCCCC[n+]2ccc(C)cc2)c(CCCCC)c1 | -5.7 | 53.2* | 27.0 | 9.5 | -240.4 | 15.4
CN1CCN(S(=O)(=O)c2ccc(NS(=O)(=O)c3ccccc3)cc2)CC1 | 2.7 | 16.8 | -9.0 | 4.8 | -3.4 | .
CC(=O)n1c(-c2ccccc2)c(-c2ccccc2)n(C)c1=O | 15.1 | 22.9 | -7.9 | . | 15.9 | .
CC1c2[nH]c3ccccc3c2CCN1C(=O)Nc1ccccc1 (stereo not drawn) | 10.1 | 63.9* | 11.6 | 17.6 | 23.6 | 50.1*
CC(=O)c1cccc(NC(=O)/C=C/c2ccc(S(=O)(=O)N3CCOCC3)cc2)c1 | 11.3 | 12.3 | 23.6 | . | 2.2 | .
O=C(Nc1cccnc1)c1ccc(Cl)c(S(=O)(=O)N2CCCC2)c1 | -1.0 | 13.3 | 6.7 | 11.4 | -0.3 | .
